Laboratory results from PubChem BioAssay AID686979 (National Center for Advancing Translational Sciences (NCATS), 2013).
In all, about 420,000 compounds went through this assay and about 50,000 (12%) were called active. Another 26% or so got no clear call; they are omitted. This is one part of a sample in which actives are shown more often than they occur. Values without a mark were called inactive. Calls come from the whole dose curve; as a rule, active = well fitted inhibition curve with a large enough effect; inconclusive = small, poorly fitted or top-dose-only effect; inactive = flat fitted curve, though single readings scatter. Where a SMILES comes first, the peptide text is derived from it. [ ]: non-standard residue; d: D form. ξ: configuration not given here. ξM = CSCCC(N)C(=O)O

test: qHTS for Inhibitors of human tyrosyl-DNA phosphodiesterase 1 (TDP1): qHTS in cells in presence of CPT; conditions: chicken DT40 Tdp1-/-;hTDP1 cells + 20 nM CPT, ATP luminescence, 48 h; series mostly up to 46.2 µM; activity change, negative = growth inhibition: at the top concentration; note: nearly all actives have a fitted effect of over 55% in size
How it was run: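 Cell growth measured by CellTiter-Glo luminescence after a minimum 48 h, 37 C compound exposure with 20 nM CPT in Tdp1-knockout DT40 cells stably expressing hTDP1, seeded 400/well; qHTS titration format.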
% is set by controls: 0 for no effect and ±100 for the full control effect; potency is the fitted concentration of half-maximal effect.

SMILES | activity change, negative = growth inhibition | Potency
COc1ccc(S(=O)(=O)NCC2CCCN(C(=O)c3occc3C)C2)cc1 (stereo not given) | -0.797% | –
Cc1cccc(C)c1NC(=O)CNC(=O)c1ccc2c(c1)OCCO2 | 3.65% | –
CCCC(=O)Nc1ncnc2c1ncn2[C@@H]1O[C@@H]2OP(=O)(O)OC[C@H]2[C@H]1OC(=O)CCC | 3.57% | –
O=C1OC(Cc2ccccc2)C(c2ccccc2)C1=O (stereo not given) | -6.46% | –
O=C1CN(C(=O)c2ccccc2F)C(c2ccc(F)cc2)c2cc(F)ccc2N1 (stereo not given) | 19.9% | –
COc1ccccc1C(=O)Nc1cccc(C(=O)N2CCOCC2)c1 | 9.81% | –
CCCNC(=O)c1ccc(N2CCC3(CC2)CC(c2cccc(Br)c2)=NO3)c(NC(=O)c2ccco2)c1 | – | 5.17 µM (active)
Cc1ccccc1NC(=O)c1cc(S(=O)(=O)Nc2cccc(C(=O)O)c2)ccc1Cl | -2.45% | –
COc1ccc(/C=N/S(=O)(=O)c2ccccc2)cc1OC | 4.71% | –
CN(CC(=O)Nc1cccc(F)c1)CC(=O)Nc1cccc([N+](=O)[O-])c1 | -27.1% | –
Cc1cc2c(cc1S(=O)(=O)CCC(=O)NCc1ccccc1)OCC(=O)N2 | 5.34% | –
CCN1/C(=C\c2ccc3ccccc3[n+]2CC)Sc2cc(C)ccc21 | – | 0.184 µM (active)
COc1ccc(C(=O)COC(=O)CCCC(=O)Nc2cc(C(F)(F)F)ccc2Cl)cc1 | -17.6% | –
Cc1ccc(C)c(N2CCN(C(=O)CCc3c(C)nc4c(c3C)c(=O)n(C)c(=O)n4C)CC2)c1 | -1.63% | –
CCC1CN(CCNC(=O)c2cccnc2C)Cc2cc(OC)ccc2O1 (stereo not given) | 21.1% [at 9.04 µM] | –
CNS(=O)(=O)c1cccc(C(=O)NCC2CCCCC2)c1 | -6.28% | –
CC1=C(C(=O)N2CCOCC2)CC(CC(=O)NCc2ccco2)C(=O)N1Cc1ccc(F)cc1 (stereo not given) | -7.7% | –
CCOC(=O)N1CCN(C(=O)CSc2nc(C)nc3c2c(=O)n(C)c(=O)n3C)CC1 | -4.74% | –
Cc1cccc(C(=O)NCc2nnc(SC(C)C(=O)Nc3nnc(C)s3)n2C)c1 (stereo not given) | -34.3% | –
COC(=O)C(=Nc1ccccc1)/C(C(=O)C(=O)N(C)c1ccccc1)=C(\O)c1ccc(Cl)cc1 | 7.92% | –
CCCCCC(=O)Nc1ccc(-c2cn3cccnc3n2)cc1 | -3.88% | –
CCOC(=O)CCCCCC(=O)Nc1ccc2c(c1)CC(=O)N([C@@H](C)CO)C[C@H](C)[C@@H](CN(C)Cc1ccccc1)O2 | – | 18.4 µM (active)
CCC(=O)Nc1ccccc1C(=O)N1CCN(Cc2ccccc2)CC1 | -9.21% | –
COc1ccccc1C(=O)NCCC(=O)NCC(c1ccco1)N1CCCCC1 (stereo not given) | -7.77% | –

SMILES | activity change, negative = growth inhibition | Potency
CN(Cc1ccccc1)C(=O)CCS(=O)(=O)c1cc(Br)cc2c1N(C(=O)C1CC1)CC2 | – | 13 µM (active)
Cc1ccc2nc(COc3ccccc3NC(=O)Nc3ccc(F)c(Cl)c3)cc(=O)n2c1 | – | 11.6 µM (active)
O=C(CSc1nnc(SCc2ccc(F)cc2)s1)Nc1ccc(C(=O)O)cc1 | -15.4% | –
COc1ccc(OC)c(CN2C(=O)CCC2(C)c2nnnn2Cc2ccccc2)c1 (stereo not given) | -24.7% | –
CC(C)NC(=S)N1CCN(S(C)(=O)=O)CC1 | 2.05% | –
NC(=O)CSc1oc(-c2cccs2)nc1S(=O)(=O)c1ccccc1 | 6.63% | –
CCN(CC)S(=O)(=O)c1ccc2[nH]c(=O)cc(C(=O)N(C)C3CCS(=O)(=O)C3)c2c1 (stereo not given) | 3.51% | –
CCOC(=O)c1nnn(-c2nonc2-n2cccc2)c1CN1CCC(C(=O)OCC)CC1 | – | 18.4 µM (active)
CCOC(=O)N1CCC(NC(=O)c2cnn3ccccc23)CC1 | -1.32% | –
Oc1ccccc1C=NC1CCCCC1N=Cc1ccccc1O (stereo not given) | -9.12% | –
O=C(O)C(O)[C@@](O)(Cc1ccc(O)cc1)C(=O)O (stereo not given in full) | -10.6% | –
O=C(c1ccc2c(c1)N(Cc1ccccc1F)C(=O)c1ccccc1S2(=O)=O)N1CCOCC1 | -19% | –
CC(=O)Nc1cccc(-c2cnc3ccccc3n2)c1 | -8.99% | –
CCOC(=O)[C@]12CCCC=C1N(Cc1ccc(Cl)cc1Cl)C(=O)[C@H](CC(=O)N1CCCCC1)C2 | – | 20.6 µM (active)
CCCn1nc(C(=O)NNC(=O)CSCC(=O)Nc2cc(C)on2)c2ccccc2c1=O | -12.3% | –
O=C(O)CCCN1C(=O)c2ccccc2Sc2ncccc21 | -9.84% | –
CN1CCc2c(sc3c2c(NCc2ccco2)nc2nnnn23)C1 | – | 29.1 µM (active)
CCCc1nc(N)nc2c1C(=O)CC(C)(C)C2 | -16.3% | –
Cc1ccc(NC(=O)C(c2ccccc2)N2CCN(C(=O)c3ccco3)CC2)cc1 (stereo not given) | -20.2% | –
Cn1nccc1C(=O)NC1CCCc2c1cnn2-c1ccccc1F (stereo not given) | – | 4.61 µM (active)
CC1Cc2ccccc2N1CC(=O)Nc1ccc2c(c1)OC(F)(F)O2 (stereo not given) | -15.8% | –
CCOc1ccc(-c2nnn(CC(=O)N3CCN(c4ccc(OC)cc4)CC3)n2)cc1OCC | -12.9% | –
O=C(COc1ccc(S(=O)(=O)N2CCCC2)cc1[N+](=O)[O-])N1CCCCC1 | -18.7% | –
Cc1noc(C)c1C(=O)OC(C)C(=O)Nc1ccc2c(c1)OCO2 (stereo not given) | -10.9% | –

SMILES | activity change, negative = growth inhibition | Potency
CCOc1ccc(-c2nnn(CC(=O)N3CCN(c4ccc(F)cc4)CC3)n2)cc1OCC | 0.386% | –
COc1ccc(C(=O)n2nc(-c3ccc(C)cc3)nc2N)cc1OC | – | 13 µM (active)
CC(=O)N/C(=N/c1nc(C)cc(C)n1)Nc1ccc(F)cc1F | 3.17% | –
CN(Cc1ccccc1F)C(=O)C(Cc1ccccc1)NC(=O)c1ccccc1 (stereo not given) | – | 29.1 µM (active)
CCOC(=O)/C=C/C(=O)OCC(=O)NC(c1ccccc1)c1ccccc1 | – | 5.8 µM (active)
COc1ccc(S(=O)(=O)n2cnc3ccccc32)c(C)c1 | – | 18.4 µM (active)
O=C(O)/C=C/c1ccc(S(=O)(=O)N2CCCCCC2)cc1 | 9.25% | –
CCOC(=O)c1cc2c(nc1NC(=S)Nc1ccccc1)CC(C)(CC)OC2 (stereo not given) | 0.397% | –
CCOC(=O)Nc1sc(C(=O)N(C)C)c(C)c1C(=O)OCC | -13.3% | –
O=C(NCCc1ccc(Cl)cc1)C1CC(=O)N(C2CCCCC2)C1 (stereo not given) | -11.4% | –
COC(=O)CNC(=O)C(CCSC)NC(C)=O (stereo not given) (Ac-[ξM]-Gly-OMe) | 3.75% | –
COc1ccc(C(CNC(=O)COc2ccccc2OC)N2CCCCC2)cc1 (stereo not given) | -14.9% | –
Cc1cc(C)n(-c2nc(O)cc(=O)[nH]2)n1 | 8.2% | –
Cc1cccc(NC(=S)N2CCCC(c3nc4ccccc4[nH]3)C2)c1 (stereo not given) | -26% | –
O=C(Nc1ccncc1)c1ccccc1[N+](=O)[O-] | -26.9% | –
CCC1Oc2ccccc2N(CC(=O)NCCCN2CCN(CC)CC2)C1=O (stereo not given) | -2.74% | –
CN(C)/C=C(\C#N)C(=O)c1cccnc1Oc1ccc(F)cc1F | -19.9% | –
CCOC(=O)C1(O)CC(C)=NN1C(=O)c1cccc(Br)c1 (stereo not given) | 18.5% | –
C=C(C)C1CC=C(CO)CC1 (stereo not given) | 15.1% | –
Cc1ccc(C)c(N2CCN(S(=O)(=O)c3ccc4c(c3)C(C(C)C)C(=O)N4)CC2)c1 (stereo not given) | – | 20.6 µM (active)
O=C(Nn1c(-c2ccccc2)nc2ccccc2c1=O)c1ccc([N+](=O)[O-])cc1 | -5.8% | –
COc1ccc(S(=O)(=O)N2CCN(C)CC2)c(C)c1 | 3.87% | –
